Only some compounds are listed: those with a hit (about 2.3% of all), similar ones and a draw of the others.
Imprint erasure – inducers of genomic imprint erasure in mouse ES cells; mouse ES Peg3-LacZ reporter, beta-gal luminescence, 40 h; Potency, µM (titrated, usually from 60.7 µM), inactives show at the highest dose activity change, positive = activation, most hits filed as activators; hit rate 0.02% among 110,000
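Readout: BetaGlo luminescence (5 min, room temp) for LacZ from the normally silent maternal Peg3 allele in female Peg3LacZ-Neo ES cells. Cells 300/well, 40 h, 37C, 5% CO2. Data normalized per plate to negative controls.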
p53ts 32C kill – kills p53ts cells at the permissive temperature. H1299-p53A138V at 32C, ATP luminescence viability, 24 h. Potency, µM (top dose mostly 46.1 µM), for inactives: top-dose activity change, negative = cytotoxicity, most hits filed as cytotoxic. hit rate 0.93% among 130,000;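 note: 0% = DMSO and -100% = full killing by reference compound; nearly all actives have a fitted effect of over 55% in size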
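Cells: H1299 p53ts (A138V), 600/well, pre-incubated 16–30 h at 37C. Cpd up to 46 uM, 24 h, 32C. Readout: ATPlite luminescence, 20 min RT. Normalization: DMSO vs tamoxifen 100 uM. AC50 by Hill equation.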
ERK AVP block – vasopressin-driven ERK pathway inhibition; HEK293-V1b, vasopressin-stimulated pERK AlphaScreen; Potency, µM (doses to about 57.5 µM), without a hit: at the top dose activity, negative = inhibition, hits mostly inhibitors; hit rate 0.99% among 72,000; AID 995; note: % is set by controls: 0 for no effect and ±100 for the full control effect; nearly all actives have a fitted effect of over 55% in size
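Overnight-seeded V1b-HEK293 cells in 1% FBS got compound, then vasopressin (25 nM final, 5 min, 37C), then lysis buffer. AlphaScreen detection of phospho-ERK; activity normalized to basal and full-stimulation controls.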
p53ts 39C tox – kills p53ts cells at the nonpermissive temperature. H1299-p53A138V viability at 39C, ATP luminescence, 24 h. Potency, µM (titrated, usually from 46.1 µM), for the others: top-dose activity change, negative = cell killing, most hits filed as cytotoxic. hit rate 1.5% among 130,000; note: % is set by controls: 0 for no effect and ±100 for the full control effect; nearly all actives have a fitted effect of over 55% in size
IkB signaling – inhibitors of IkB signaling in ABC-DLBCL cells. ABC-DLBCL IkBa-CBG/CBR dual luciferase ratio, 4 h; response scale: scaled: untreated 0%, proteasome inhibitor 100%. Potency, µM (doses to about 57.1 µM), without a hit: top-dose IkBa stabilization activation. hit rate 0.04% among 110,000; active = well fitted curve in the direction sought with a large enough effect in the signal ratio, not every such curve was filed as active; inconclusive = small, poorly fitted or top-dose-only effect, or a change in a side signal; the % refers to the signal ratio;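 note: the direction sought is a rising ratio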
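Luminescence ratio of IκBα-fused green versus native red beetle luciferase in OCI-Ly3 cells, 4 h post-doxycycline with compound; red signal alone, scaled from basal (0%) to zero light (-100%), flagged nonspecific or cytotoxic effects.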
The depositor's hits bear a star; ? = inconclusive; nt = no result given; [ ] = another dose, or the depositor's remark. Unless noted, calls come from the whole dose curve; as a rule, active = well fitted curve in the direction sought with a large enough effect; inconclusive = small, poorly fitted or top-dose-only effect, or another doubt; inactive = no such curve, though single readings can be large; an effect the other way counts as inactive or inconclusive. Potency is the fitted concentration of half-maximal effect.

SMILES | Imprint erasure | p53ts 32C kill | ERK AVP block | p53ts 39C tox | IkB signaling
C[C@H]1CC[C@@H]2[C@@H](C)C(=O)O[C@H]3O[C@@]4(C)CC[C@@H]1[C@]32OO4 | nt | nt | nt | nt | -0.9%[11.4 µM]
CN1C[C@@H](CS(=O)(=O)N(C)C)C[C@H]2c3cccc4c3c(cn4C)C[C@@H]21 | nt | -4.0% | -8.4% | -8.3% | -2.4%
CCCN1CCc2cccc3c2[C@@H]1Cc1ccc(O)c(O)c1-3 | nt | -23.6% | -4.1% | ? | 13.6%
CC(C)(C)[C@@]1(O)C[C@@H]2OC(=O)C[C@@]23C(=O)O[C@H]2OC(=O)[C@@H](O)[C@]231 | nt | nt | nt | nt | 0.5%[11.4 µM]
CCN1C[C@@]2(C)CC[C@H](O)[C@@]34[C@@H]5C[C@H]6[C@H](O)[C@@H]5[C@](O)(C[C@@H]6OC)[C@H](C[C@@H]23)[C@H]14 | nt | nt | nt | nt | 0.0%[11.4 µM]
C=CCN1CC[C@]23c4c5ccc(O)c4O[C@@H]2/C(=N/NC(=O)c2ccccc2)CC[C@@]3(O)[C@H]1C5 | nt | -8.6% | -7.9% | 12.3% | ?
COc1ccc2c(c[n+](C)c3c4cc5c(cc4ccc23)OCO5)c1OC | -32.0% | 5.01µM* | ? | 12.6µM* | ?
Cc1oc(-c2cccc(Cl)c2)nc1CN1CCC(C(=O)NCCCN2CCN(c3cccc(Cl)c3)CC2)CC1 | -9.0%[10.9 µM] | -17.3% | nt | 10µM* | ?
CC(=O)Oc1c2c(c(CC=C(C)C)c3c1C(=O)C1=CC4CC5C(C)(C)OC(C/C=C(\C)C(=O)O)(C4=O)[C@]15O3)OC(C)(CCC=C(C)C)C=C2 (stereo partly drawn) | -43.0% | 3.98µM* | 6.31µM* | 3.98µM* | nt
C[C@H]1CC[C@]2(NC1)O[C@@H]1C[C@@H]3[C@@H]4CC=C5C[C@H](O)CC[C@@]5(C)[C@H]4CC[C@@]3(C)[C@H]1[C@@H]2C | nt | nt | nt | nt | 0.5%[11.4 µM]
O=c1cccc2n1C[C@@H]1C[C@H]2CN2CCCC[C@H]12 | nt | nt | nt | nt | 3.4%[11.4 µM]
[Cl-].[Cl-].[Hg+2] | -85.2% | nt | 7.94µM* | 25.1µM* | ?
CCCOc1ccc(C(=O)Nc2ccc(-c3cc4ccccc4oc3=O)c(C)c2)cc1 | -19.9%[10.9 µM] | ? | nt | 6.31µM* | ?
COc1cc2c(cc1OC)[C@]13CCN4CC5=CCO[C@@H]6CC(=O)N2[C@@H]1[C@H]6[C@@H]5C[C@H]43 | nt | nt | nt | nt | -0.9%[11.4 µM]
Cc1ccc(C(=O)Nc2c(C(=O)Nc3ccc(C)c(C)c3)sc3nc(C)cc(C)c23)cc1 | -5.1%[10.9 µM] | -24.5% | nt | 6.31µM* | -0.6%
Cc1ccc(S(=O)(=O)N(C)CCCC(=O)N2CCN(c3ccccn3)CC2)cc1 | -10.0% | -11.9% | 25.1µM* | -13.7% | 7.6%
N[C@H](Cn1oc(=O)[nH]c1=O)C(=O)O | nt | nt | nt | nt | -4.6%
Cc1ccccc1Cn1cccc(C(=O)Nc2nc3ccccc3s2)c1=O | -29.5%[10.9 µM] | 10.7% | nt | 10µM* | 3.3%
CN1CCN(c2ccc3ccccc3n2)CC1 | -32.2% | -0.5% | 17.7% | -15.2% | -0.1%
Cc1nc2ccccc2c(=O)n1-n1cnnc1 | -3.6% | 21.4% | 4.8% | -8.5% | 1.7%
Cc1c([C@@H](C)C2NC[C@H](C)C[C@@H]2O)ccc2c1C[C@@H]1[C@H]2CC=C2C[C@@H](O)CC[C@@]21C (stereo partly drawn) | -21.5%[10.9 µM] | nt | nt | nt | nt
CCCCCCCCCOc1ccc2[nH]cc(CCN)c2c1 | -33.8% | ? | ? | 31.6µM* | ?
O=C(NCCc1ccc(Cl)cc1)c1ccc(Nc2nc3ccccc3n3nnnc23)cc1 | -5.4%[10.9 µM] | ? | nt | 7.94µM* | ?
Cc1oc(-c2ccccc2Cl)nc1CN1C(=O)CN=C(c2ccccc2)c2cc(Cl)ccc21 | -14.4%[10.9 µM] | -4.4% | nt | -8.0% | ?
CCOC(=O)C1SC2(C(F)F)CC1(O)c1c(c(OC)c3occc3c1OC)O2 (stereo not drawn) | -7.8% | 19.2% | 20µM* | 6.1% | -1.3%
SMILES | Imprint erasure | p53ts 32C kill | ERK AVP block | p53ts 39C tox | IkB signaling
CN(C(=O)Cc1ccc(Cl)c(Cl)c1)[C@H](CN1CCCC1)c1cccc(N=C=S)c1 | -29.8% | 31.6µM* | -14.7% | 31.6µM* | ?
CCc1ccccc1Nc1nn2c(=O)c3ccc(C(=O)Nc4cc(C)cc(C)c4)cc3nc2s1 | 1.2%[10.9 µM] | 3.16µM* | nt | 3.98µM* | ?
C=C(C)[C@H]1[C@H]2OC(=O)[C@@H]1[C@]1(O)C[C@H]3O[C@]34C(=O)O[C@H]2[C@]14C | nt | nt | nt | nt | 0.2%[11.4 µM]
Cc1nc(-c2ccc(-c3ccc(C(=O)N4CCc5cc6c(cc54)C4(CCN(C)CC4)CO6)cc3)c(C)c2)no1 | -35.6% | 15.8µM* | ? | 10µM* | ?
CC(=O)c1c(C)nc2ccccc2c1N | -33.8% | 12.6µM* | -22.0% | 10µM* | 0.6%
CCCN1CC[C@@H]2c3cc(O)ccc3CC[C@H]21 | nt | -3.3% | 2.7% | 3.8% | -3.3%
COc1cc([C@@H](O)CN)ccc1O | nt | 5.4% | 10.4% | 10.2% | -2.9%
CC[C@@H]1CN2CC[C@@H]1C[C@H]2[C@@H](O)c1ccnc2ccc(OC)cc12 | nt | nt | nt | nt | -0.6%[11.4 µM]
Cc1ccc(NC(=O)Nc2ccc3nc(N4CCN(C)CC4)cc(C)c3c2)cc1F | 3.6%[10.9 µM] | 25.1µM* | nt | ? | -5.6%
Oc1ccc2c3c1O[C@H]1c4c(c5ccccc5n4Cc4ccccc4)C[C@]4(O)[C@H](C2)N(CC2CC2)CC[C@@]314 | -28.7% | ? | 21.7% | 31.6µM* | ?
C=C[C@@H]1CN2CC[C@H]1C[C@H]2[C@@H](O)c1ccnc2ccccc12 | nt | nt | nt | nt | 2.4%[11.4 µM]
CC(=O)Oc1ccc(/C=C/c2cc(OC(C)=O)cc(OC(C)=O)c2)cc1 | -50.6% | 7.94µM* | -24.2% | 6.31µM* | nt
C[C@@H](Cc1cccc(C(F)(F)F)c1)NCCCc1ccccc1 | -23.3% | -5.0% | -13.2% | 25.1µM* | ?
COc1cc2c(cc1O)CCN[C@H]2C | nt | nt | nt | nt | -0.6%[11.4 µM]
COC(=O)/C(C)=C\CC12OC(C)(C)C3CC(C=C4C(=O)c5c(OC)c6c(c(CC=C(C)C)c5OC431)OC(C)(CCC=C(C)C)C=C6)C2=O (stereo not drawn) | -42.2% | 3.98µM* | 14.1% | 6.31µM* | nt
CC[C@H]1[C@@H]2C[C@@H]3[C@@H]4N(C)c5ccccc5[C@@]45C[C@@H]([C@H]2[C@@H]5O)N3[C@@H]1O | nt | nt | nt | nt | 0.1%[11.4 µM]
CCN1C(=O)/C(=C2\C=Cc3ccccc3N2CC)OC1=S | -20.5% | 13.6% | 15.8µM* | -21.6% | -2.7%
COc1ccc(/C=C/C(=O)Nc2ccc(C)cc2)cc1 | -14.0%[10.9 µM] | ? | nt | -13.9% | 6.4%
C[C@@H]1O[C@@H](O[C@H]2C[C@@H](O)[C@]3(CO)[C@@H]4[C@@H](O)C[C@]5(C)[C@H](C6=CC(=O)OC6)CC[C@@]5(O)[C@H]4CC[C@@]3(O)C2)[C@H](O)[C@H](O)[C@@H]1O | nt | nt | -4.2% | nt | -8.1%
Cc1ccc(CS(=O)(=O)CCC(=O)N2CCC3(CC2)OCCO3)cc1 | -2.4% | 16.3% | 11.2% | -4.1% | 0.7%

Screening data as filed in PubChem.
